Common to all, as to experiment: NCI-60 one-dose screen, 48 h (100 = growth as untreated, 0 = no growth, -100 = all killed)
What all share (settings): 10 µM unless noted

In assay [1] the test system is SK-MEL-2 melanoma.
In assay [2] the test system is EKVX NSCLC.
For assay [3], the system named is SN12C renal.
Assay [4] has as its system UO-31 renal.
Assay [5] has as its system TK-10 renal.
Assay [6] has as its system ACHN renal.
For assay [7], the system named is CAKI-1 renal.
Assay [8] concerns A498 renal.
In assay [9] the test system is CCRF-CEM leukemia.
Assay [10] concerns MOLT-4 leukemia.
Assay [11] has as its system RPMI-8226 leukemia.
The subject of assay [12] is OVCAR-8 ovarian.
Assay [13] has as its system OVCAR-5 ovarian.
The subject of assay [14] is OVCAR-4 ovarian.
Assay [15] deals with SK-OV-3 ovarian.
The test system of assay [16] is IGROV1 ovarian.
Assay [17] relates to OVCAR-3 ovarian.
Assay [18] concerns HS 578T breast.
In assay [19] the test system is NCI/ADR-RES ovarian.

About 83,000 compounds went through this panel and 20% of them were active in at least one assay; those are over-represented in the sample as a whole.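 Note: values are percent growth. 100 is the growth of untreated cells, values between 100 and 0 indicate rising inhibition; between -100 and 0 indicates cell death.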 Values without a mark were called inactive. Active and inactive are the calls of the source. How the source made its calls: active means growth percent below 10; inactive means the rest.

On to `Cc1ccc(S(=O)(=O)NCC[C@@H]2C[C@H]2c2cc3ccccc3s2)cc1`, for which the growth in [1] is 111%; in [2] it was 95%; in assay [3] it was 91.6%; in assay [4] it was 84%; in assay [5] it was 110%; in assay [6] it was 102%. Also, the growth in assay [7] was 79.6%; in assay [8], 81.7%; in [9], 96.4%; in assay [10], 92.6%; in [11] it was 83.4%; in assay [12] it was 97.3%. Moreover, the growth was 106% in assay [13]; 78.3% in assay [14]; 107% in assay [15]; 101% in assay [16]; 101% in [17]; 91.5% in [18]. The growth in [19] was 96.9%.
`c1ccc2cc3nc4cc5ccccc5cc4nc3cc2c1`: the growth in assay [1] was 104%; in [2] it was 100%; in assay [3], 88.6%; in assay [4], 89%; in assay [5], 108%; in [6] it was 97.4%. The growth in [7] was 113%; in assay [8] it was 107%; in assay [9], -24.9% (active); in assay [10], 109%; in assay [11], 58.6%; in assay [12], 84.8%. Moreover, the growth in assay [13] is 91.6%; in assay [14], 104%; in assay [15], 97.3%; in assay [16], 86.7%; in assay [17], 96.7%; in [18] it was 102%. Moreover, the growth in assay [19] was 73.4%.
`C[C@H]1[C@H]2[C@H]3CC[C@@H]4[C@@]5(C)C/C(=C/c6cccnc6)C(=O)C(C)(C)[C@@H]5CC[C@@]4(C)[C@]3(C)CC[C@]23CO[C@]1(C)[C@@H](C(=O)/C=C\c1cccnc1)C3`: the growth is -25.5% (active) in [1]; -1.58% (active) in [2]; -17.7% (active) in [3]; -97.3% (active) in assay [4]; -14.5% (active) in assay [5]; -22.2% (active) in assay [6]. In addition, the growth was 9.32% (active) in assay [7]; -59.1% (active) in assay [8]; 17.9% in assay [9]; 16.7% in [10]; 5.06% (active) in assay [11]; -13.6% (active) in assay [12]. Moreover, the growth in assay [13] was -4% (active); in assay [14], 18.6%; in [15], 58.9%; in assay [16], 1.25% (active); in [17] it was -43.7% (active); in assay [18], 11.2%. The growth in [19] is 2.97% (active).
Regarding `COc1cc(/C=C/C(=O)c2c(C)nc3ccccc3c2/C=C/c2ccc(C)cc2)cc(OC)c1OC`, the growth in assay [1] is 39.7%; in [2], 34.7%; in [3] it was 15.2%; in [4], 33.5%; in assay [5], 54.3%; in assay [6], 13.7%. The growth in assay [7] is 28.6%; in [8] it was 32.6%; in assay [9], 5.31% (active); in [10], 4.36% (active); in [11], -13.4% (active); in assay [12], 17%. The growth is 17.7% in assay [13]; 39.5% in assay [14]; 58.6% in assay [15]; 21% in [16]; 15.6% in assay [17]; 46.7% in assay [18]. Further, the growth in assay [19] is 9.69% (active).
As for `Cc1ccc(C2SCC(=O)N2Cc2ccccc2)cc1` (stereo not drawn), the growth in assay [1] was 100%; in assay [2], 89.5%; in assay [3], 94.8%; in assay [4], 83.8%; in assay [5], 99.5%; in assay [6], 100%. For the same compound, the growth in assay [7] was 84.4%; in assay [8], 109%; in assay [9], 79.2%; in assay [10], 84%; in assay [11], 96.7%; in [12], 98.8%. Also, the growth in assay [13] was 101%; in assay [14], 98.9%; in assay [15], 103%; in assay [16] it was 102%; in assay [17], 116%; in assay [18], 103%. The growth in assay [19] is 103%.
As for `O=C(Cc1ccc(F)c(F)c1)Nc1cc(C2(C(F)(F)F)CC2)nn1Cc1ccccc1`, the growth is -32.9% (active) in [1]; 6.62% (active) in assay [2]; 6.15% (active) in assay [3]; -3.87% (active) in assay [4]; 3.48% (active) in assay [5]; -13.2% (active) in assay [6]. Besides, the growth is -18.4% (active) in assay [7]; -34% (active) in [8]; 20.1% in assay [9]; 8.42% (active) in assay [10]; 3.57% (active) in [11]; 6.55% (active) in assay [12]. Besides, the growth in assay [13] was 2.55% (active); in assay [14] it was 10.2%; in assay [15], -24.7% (active); in assay [16] it was 30.3%; in [17] it was 7.3% (active); in assay [18], -2.64% (active). Further, the growth in assay [19] is 4.36% (active).
In the case of `COCCN(C(=O)c1ccc(F)cc1F)c1c(N)n(Cc2ccccc2)c(=O)[nH]c1=O`, the growth in [1] was 98.7%; in [2], 109%; in assay [3] it was 108%; in assay [4] it was 83.4%; in [5], 119%; in assay [6], 103%. Also, the growth in assay [7] is 106%; in [8] it was 100%; in assay [9] it was 94.5%; in assay [10] it was 98.1%; in assay [11] it was 112%; in assay [12] it was 112%. For the same compound, the growth in assay [13] was 92.2%; in assay [14] it was 98.9%; in assay [15] it was 111%; in assay [16] it was 2.97% (active); in assay [17], 115%; in assay [18] it was 107%. In addition, the growth in assay [19] was 110%.

The values above are taken from PubChem BioAssay (NCI).
